ALOX12 inh: ALOX12 (human) lipoxygenase inhibition | purified 12hLO, xylenol orange hydroperoxide absorbance | Potency, µM (doses to about 108 µM), without a hit: at the highest dose activity change, negative = inhibition, actives largely listed as inhibitors | 1.1% of 580,000 active | P18054; also: potency is read from the fitted curve at half-maximal effect
Target sequence (P18054 whole entry, looked up): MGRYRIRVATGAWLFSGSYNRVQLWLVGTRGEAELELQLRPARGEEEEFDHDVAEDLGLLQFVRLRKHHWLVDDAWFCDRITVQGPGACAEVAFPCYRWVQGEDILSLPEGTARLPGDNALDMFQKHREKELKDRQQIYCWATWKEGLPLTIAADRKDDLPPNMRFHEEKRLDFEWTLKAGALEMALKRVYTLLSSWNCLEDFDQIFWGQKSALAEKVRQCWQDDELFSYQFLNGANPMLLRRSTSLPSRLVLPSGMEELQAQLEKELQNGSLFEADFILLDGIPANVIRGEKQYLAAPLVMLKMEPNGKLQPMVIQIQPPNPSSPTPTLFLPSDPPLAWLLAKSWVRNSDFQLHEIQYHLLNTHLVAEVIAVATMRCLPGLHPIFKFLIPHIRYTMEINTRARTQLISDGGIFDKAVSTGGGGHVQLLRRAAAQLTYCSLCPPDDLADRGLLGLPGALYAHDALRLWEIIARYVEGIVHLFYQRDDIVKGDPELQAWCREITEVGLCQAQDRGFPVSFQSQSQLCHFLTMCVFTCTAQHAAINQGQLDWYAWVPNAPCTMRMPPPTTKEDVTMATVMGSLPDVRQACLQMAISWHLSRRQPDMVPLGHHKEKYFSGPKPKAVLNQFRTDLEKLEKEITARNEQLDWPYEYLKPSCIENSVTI
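Purified human 12hLO at 150 nM in 25 mM Hepes, 0.01% Triton X-100, pH 7.0, preincubated 15 min at room temperature with compound. Reaction started with 40 uM arachidonic acid, 30 min at room temperature. Hydroperoxide measured by Fe-xylenol orange, 573/405 nm absorbance ratio.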
HT1080 IDH1KD tx: kills HT-1080 cells with IDH1 knockdown; HT-1080 IDH1 knockdown viability, ATP luminescence, 48 h; Potency, µM (top dose mostly 46.1 µM), for the others: at the top dose activity, negative = toxicity, usual class: cytotoxic; 2% of 360,000 active;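 also: potency is read from the fitted curve at half-maximal effect; 0% = DMSO wells and -100% = cell-free medium wells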
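% activity derives from luminescence (CellTiter-Glo), normalised to DMSO and no-cell wells. HT-1080-IDH1KD cells, 750/well, had 48 h compound exposure at 37 °C.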
DT40 TDP1 no CPT: qHTS for Inhibitors of human tyrosyl-DNA phosphodiesterase 1 (TDP1): qHTS in cells in absence of CPT. DT40 Tdp1-/- hTDP1 cells, no CPT, ATP luminescence, 48 h. 15% of 420,000 active. Potency, µM (doses to about 46.2 µM), for inactives: at the highest dose activity change, negative = growth inhibition, actives largely listed as inhibitors; also: potency is read from the fitted curve at half-maximal effect; nearly all actives have a fitted effect of over 55% in size
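No-CPT arm: Tdp1-/-;hTDP1 DT40 cells (400/well) plus compounds, incubated ≥48 hr at 37 °C. Readout CellTiter-Glo luminescence.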
DT40 TDP1 CPT: DT40-hTDP1 cell growth loss with CPT | chicken DT40 Tdp1-/-;hTDP1 cells + 20 nM CPT, ATP luminescence, 48 h | Potency, µM (doses to about 46.2 µM), inactives show at the top dose activity change, negative = growth inhibition, hits mostly inhibitors | 12% of 420,000 active; also: potency is read from the fitted curve at half-maximal effect; nearly all actives have a fitted effect of over 55% in size
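Chicken DT40 Tdp1-/- cells stably complemented with human TDP1 were seeded at 400 cells/well in medium containing 20 nM camptothecin, exposed to pin-transferred compounds, and grown at 37 °C for at least 48 hr. Viability was read as ATP luminescence.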
HT1080NT lethal: kills 2HG-producing HT-1080-NT fibrosarcoma cells; HT-1080-NT fibrosarcoma viability, CellTiter-Glo ATP luminescence, 48 h; Potency, µM (doses to about 46.1 µM), without a hit: at the top dose activity, negative = less viability, usual class: cytotoxic; 1.6% of 360,000 active;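 also: NT is the 2HG producing partner of a matched IDH1 knockdown line; potency is read from the fitted curve at half-maximal effect; 0% = DMSO-treated cells and -100% = media-only wells without cells; nearly all actives have a fitted effect of over 55% in size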
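HT-1080-NT fibrosarcoma cells (2HG-overproducing), 750 cells/well in RPMI with 5% FBS, dosed after 2 h and incubated 48 h at 37C. CellTiter-Glo luminescence normalized to DMSO and no-cell wells; concentration-response curves fitted and classed.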
IL-1B inflam inh: inhibitors of inflammasome signaling (IL-1 beta secretion) | THP-1 LPS/ATP IL-1B secretion, AlphaLISA, 16 h; active compounds read low | 4.7% of 360,000 active | activity change, % at 57.5 µM; in the data active = activity change below about -50%; inconclusive = mostly about -30% to -49%
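Secreted IL-1B measured by AlphaLISA bead assay after 16 h compound exposure of THP-1 cells; compounds (final up to 57.5 uM) added 1 h before LPS (250 ng/mL) and ATP (1.25 mM) stimulation; lower signal means less secretion.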
Starred values were filed as active, the others as inactive; ? = inconclusive; . = not tested or not shown; [ ] = remark or other dose. The full list was thinned out, with hits kept by preference. Unless noted, calls follow the shape of the dose curve; as a rule, active = well fitted curve in the direction sought with a large enough effect; inconclusive = small, poorly fitted or top-dose-only effect, or another doubt; inactive = no such curve, though single readings can be large; an effect the other way counts as inactive or inconclusive. Unless noted, % is scaled to controls: 0 for no effect and ±100 for the full control effect.

SMILES	ALOX12 inh	HT1080 IDH1KD tx	DT40 TDP1 no CPT	DT40 TDP1 CPT	HT1080NT lethal	IL-1B inflam inh
Cc1ccc(-c2nc3ccccn3c2Nc2ccccc2)o1	-22%	-19%	?	-21%	-1%	-16
COc1ccc(-c2c(NC(=O)CC(C)C)oc3c(C)cccc3c2=O)cc1	25%	.	.	.	.	.
COc1ccc(N(Cc2cc3ccccc3[nH]c2=O)S(=O)(=O)c2ccc(OC)cc2)cc1	5%	?	?	?	?	?
O=C(CN1C(=O)c2cccnc2Oc2ccc(Cl)cc21)NC1CCCC1	5%	-2%	15µM*	-16%	-7%	-7
O=C(O)C(c1c[nH]c2ccc(Cl)cc12)N1CCN(Cc2ccccc2)CC1 (stereo not drawn)	-24%	.	.	.	.	.
COc1cc2c(cc1OC)CN(c1ccc([N+](=O)[O-])cc1Cl)CC2	?	-23%	12µM*	23µM*	?	-88*
CSC1=N/C(=C\c2cccc(Cl)c2)C(=O)N1N(C)C	0%	18%	21µM*	?	16%	5
c1ccc(-c2nnc(-c3ccccn3)nc2NC2CCCCC2)cc1	-4%	?	5.8µM*	6.5µM*	?	85
Cc1ccc(C)c(OCCN)c1	15%	.	.	.	.	.
CN(Cc1ccco1)C(=O)CCNS(=O)(=O)c1ccc2c(c1)CCN2C(=O)C1CC1	-5%	.	.	.	.	.
CCn1cc(S(=O)(=O)N2CCC3(CCCN(CC4CC4)C3=O)C2)cn1 (stereo not drawn)	33%	.	.	.	.	.
CCOc1ccc(Nc2nc3c(S(=O)(=O)c4ccc(C(C)C)cc4)nnn3c3ccsc23)cc1	-16%	.	?	?	.	.
CN(C)CCNC1CCN(C)CC1	4%	.	.	.	.	.
COc1cccc(N2CCN(C(=O)C3CCCN(S(=O)(=O)c4cccc5nsnc45)C3)CC2)c1 (stereo not drawn)	0%	.	9.2µM*	9.2µM*	.	.
Cc1cc(NCCCCCCCNc2cc(C)nc3cc([N+](=O)[O-])ccc23)c2ccc([N+](=O)[O-])cc2n1	?	?	1.3µM*	1.6µM*	?	-103*
O=C(O)CCN1C(=O)/C(=C/c2cn(-c3ccccc3)nc2-c2cccs2)SC1=S	?	-16%	?	4.6µM*	-7%	16
CC1(C)CC(CC(=O)N2CCCC2)(c2ccc(Cl)cc2)CCO1 (stereo not drawn)	-1%	.	.	.	.	.
CN1C(=O)[C@@H]2C[C@@H](CN2C2CCC2)Oc2ccccc21	263%[176 µM]	.	.	.	.	.
COC(=O)[C@@H]1Cc2ncn(Cc3ccc(OC)cc3)c2CN1Cc1cccc(C#N)c1	70%[176 µM]	.	.	.	.	.
CC1=C/C(=C/N(C)c2ccccc2)C(=O)S1	?	2%	26µM*	21µM*	13%	-11
CC(C)CCNC(=O)C12CN(Cc3ccccc3)CC1C(c1cccc([N+](=O)[O-])c1)=NO2 (stereo not drawn)	-3%	-8%	?	-29%	0%	-12
COc1ccc(-c2nc(-c3ccc(O)cc3O)cs2)cc1OC	13%	?	?	?	?	-67*
COc1ccc(Cl)cc1S(=O)(=O)N1CCN(C(=O)c2cc(-c3ccc(Br)cc3)n[nH]2)CC1	-15%	.	9.2µM*	12µM*	.	.
O=C(COc1ccc2ccccc2c1)Nc1cnc2ccccc2c1	-5%	.	.	.	.	.
Cc1ccc(CC(=O)NC(C)C2CCCO2)cc1 (stereo not drawn)	-1%	.	.	.	.	.
COC(=O)c1c(NC(=O)CN2CCCC(C)C2)c2c(C)cccc2n1C (stereo not drawn)	38%	-4%	6.5µM*	?	-12%	-11
Cc1sc(NC(=O)c2sc3nc4c(C)cccc4cc3c2N)c(C#N)c1C	?	?	15µM*	?	-9%	3
COC(=O)[C@@H]1Cc2c([nH]c3ccccc23)[C@H]2C[C@H](NCc3cccs3)C[C@@H](c3ccc(F)cc3)N21	5%	.	.	.	.	.

Assay outcomes: PubChem, National Center for Advancing Translational Sciences (NCATS)
